Compound activity from PubChem BioAssay.
This excerpt belongs to a sample that is enriched for hits.
Giardia killer = kills Giardia lamblia. Giardia lamblia trophozoite viability. activity change, % at 7.66 µM, hits read low. 0.15% of 340,000 active; in the data active = activity change below about -80%; inconclusive = between about -30% and that limit;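 note: parasites exposed to compound for two days anaerobically before the ATP read; % is set by controls: 0 for no effect and ±100 for the full control effect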
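Trophozoite viability was measured as ATP-dependent luminescence, read 15-30 min after reagent addition. Before that, parasites at 100 cells/well were exposed to compounds for 48 h, anaerobically, at 37 deg C.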
VP16 counter = counter-screen for ROR gamma inhibitors: Gal4-VP16 reporter; Potency, µM (series often up to 53.6 µM), inactives show at the highest dose activity, negative = inhibition, actives largely listed as inhibitors; Drosophila S2 Gal4-VP16 UAS-luciferase, luminescence, 20 h; 3.5% of 310,000 active; AID 2546;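 note: Gal4-VP16 expression switched on by copper sulfate through the metallothionein promoter; potency is the fitted concentration of half-maximal effect; % is set by controls: 0 for no effect and ±100 for the full control effect; nearly all actives have a fitted effect of over 50% in size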
a7 integrin act = integrin-mediated muscular dystrophy alleviation activation; Potency, µM (doses to about 38.3 µM), for inactives: top-dose activation, most hits filed as activators; 0.064% of 350,000 active; AID 624291; alpha7betagal myoblasts, beta-gal FDG fluorescence, 48 h;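 note: potency is the fitted concentration of half-maximal effect; 100% = response of the positive control SU9516; nearly all actives have a fitted effect of over 60% in size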
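Alpha7betagal+/- myoblasts (passage 13) were plated 16-24 hr, then exposed to compounds (1:260 dilution of DMSO stock) for 48 hours at 37C. After MPER lysis, β-galactosidase reporter activity was read as FDG fluorescence (ex 480/em 540) after 30 minutes.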
RORgamma inh = blocks mouse ROR gamma transcriptional activity | P51450 | Drosophila S2 Gal4-RORgamma UAS-luciferase reporter, 20 h | Potency, µM (highest dose often 53.6 µM), for inactives: at the highest dose activity change, negative = inhibition, hits mostly inhibitors | 5.4% of 310,000 active | AID 2551; note: potency is the fitted concentration of half-maximal effect; % is set by controls: 0 for no effect and ±100 for the full control effect; nearly all actives have a fitted effect of over 60% in size
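In this cell-based reporter format, copper sulfate (700 uM final) drives Gal4–ROR gamma fusion expression from a metallothionein promoter in Drosophila Schneider cells; compounds preincubated 1 hr, reporter read after 20 hr at ambient temperature.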
ERG Ets-DNA blk = inhibitors of human ERG Ets domain-DNA interaction; AID 624246; fluorescence polarization, His-ERG Ets domain / labelled DNA; 0.028% of 370,000 active; Potency, µM (highest dose often 76.9 µM), for inactives: top-dose FP activity, negative = inhibition, usual class: inhibitors; P11308; active = well fitted inhibition curve with a large enough effect in the polarisation, with a control signal flat; inconclusive = small, poorly fitted or top-dose-only effect, or effect the other way, or a change in a side signal; inactive = no such curve, though single readings can be large or run the other way; the % refers to the polarisation;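 note: polarization taken with two DNA probes labelled with fluorescein and Texas red; potency is the fitted concentration of half-maximal effect; % of control where 0% means no effect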
Target sequence (P11308 whole entry, looked up, the tested form may be a part): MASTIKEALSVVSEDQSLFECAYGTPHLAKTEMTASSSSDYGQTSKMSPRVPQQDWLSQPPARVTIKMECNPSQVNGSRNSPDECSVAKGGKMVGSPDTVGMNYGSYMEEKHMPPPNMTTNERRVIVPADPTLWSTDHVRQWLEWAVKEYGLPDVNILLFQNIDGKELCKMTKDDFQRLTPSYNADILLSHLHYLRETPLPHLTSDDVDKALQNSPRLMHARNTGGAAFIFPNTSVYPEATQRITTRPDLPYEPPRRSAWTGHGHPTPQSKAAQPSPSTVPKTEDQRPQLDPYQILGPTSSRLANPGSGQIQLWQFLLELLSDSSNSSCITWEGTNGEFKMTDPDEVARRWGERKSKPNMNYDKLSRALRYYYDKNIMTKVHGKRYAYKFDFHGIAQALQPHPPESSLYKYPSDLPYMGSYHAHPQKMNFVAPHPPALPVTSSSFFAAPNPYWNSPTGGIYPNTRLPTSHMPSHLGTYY
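His-tagged ERG Ets domain (1 uM in the protein solution; 300mM KCl, 50mM Tris-HCl, 1mM EDTA, 1mM DTT, pH 7.5) received compound, then a probe mix of 5 nM fluorescein-DNA and 100nM Texas-615-DNA. Fluorescence polarization was read for both dyes.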
Starred values were filed as active, the others as inactive; ? = inconclusive; / = no result shown; [ ] = remark or other dose. Unless noted, calls come from the whole dose curve; as a rule, active = well fitted curve in the direction sought with a large enough effect; inconclusive = small, poorly fitted or top-dose-only effect, or another doubt; inactive = no such curve, though single readings can be large; an effect the other way counts as inactive or inconclusive.

SMILES | Giardia killer | VP16 counter | a7 integrin act | RORgamma inh | ERG Ets-DNA blk
Cc1ccccc1-c1nn(-c2ccc(F)cc2F)cc1CNCCN(C)C | -4.1 | 2.1% | -10.2% | ? | 14.1%
CN1C/C(=C/c2ccncc2)C(=O)/C(=C/c2ccncc2)C1 | 10.0 | 3.98µM* | 16.2% | 12.6µM* | -4.5%
COc1ccc(CNc2ncc(-c3cccc([N+](=O)[O-])c3)n2C)c(OC)c1OC | 3.8 | 1.6% | -29.1% | -16.2% | 4.2%
CCc1sc(-c2cc3cccc(OC)c3oc2=O)nc1-c1ccccc1 | -17.4 | / | / | / | /
O=C(c1ccc(F)cc1)n1nc(-c2ccccc2)nc1NCc1ccco1 | / | / | / | / | -2.9%
CCC(C(=O)NC1CCCCC1)n1nc(C)c2sc3ccccc3c2c1=O (centres undefined) | / | / | / | / | -0.2%
O=C(NCc1ccc(Cl)cc1)c1cccc2c1C(=O)N(CC1CCCO1)C2 (centres undefined) | -7.6 | -6.4% | 1.7% | 37.4% | 15.6%
CCC1CCCCN1C(=O)c1cc(COc2ccc3ncccc3c2)on1 (centres undefined) | 16.3 | 2.82µM* | -20.6% | ? | -4.3%
Cc1ccc2c(Cl)cc(Cl)c(OCC(=O)Nc3cc(S(=O)(=O)N(C)C)ccc3C)c2n1 | -14.0 | ? | 25.7% | -138.4% | 10.3%
CN1CCc2c(sc3c2C(=O)NC(c2ccccn2)N3)C1 (centres undefined) | -11.8 | 0.3% | -11.2% | -13.7% | ?
CCN(Cc1ccccc1)S(=O)(=O)c1ccc(F)c(C(=O)Nc2cc(C(F)(F)F)ccc2Cl)c1 | / | / | / | / | 6.6%
Cc1cc(C)nc(N/N=C/c2ccccc2OCc2cccc(Br)c2)n1 | 7.5 | 35.5µM* | 16.9% | 50.1µM* | 15.0%
Cc1ccc(O)c(C(=O)CC(=O)c2ccccc2Cl)c1 | -10.8 | 12.6µM* | -5.3% | 7.08µM* | -8.9%
CCOCCCn1c(-c2ccc(Cl)cc2)n[nH]c1=S | 2.7 | 10µM* | 3.1% | 5.01µM* | -0.8%
Cc1noc(C)c1CSCC(=O)NCCN1C(=O)S/C(=C\c2ccccc2F)C1=O | 10.9 | / | 0.2% | / | 7.3%
Cc1ccc(Sc2ncnc3onc(C)c23)cc1 | -15.5 | 22.4µM* | 22.6% | 10µM* | -0.9%
CC1(C)CC[C@]2(C(=O)n3ccnc3)CC[C@]3(C)[C@H](C(=O)C=C4[C@@]5(C)C=C(C#N)C(=O)C(C)(C)[C@@H]5CC[C@]43C)[C@@H]2C1 | 3.2 | / | -52.3% | / | -4.3%
O=C(c1ccncc1)N1N=C(C2CC2)CC1(O)C(F)(F)F (centres undefined) | 9.8 | -17.2% | -5.0% | 11.2µM* | -7.2%
CSc1n[nH]c2nc3c(c(=O)n12)C1(CCCC1)Cc1ccccc1-3 | -8.1 | 2.4% | 17.3% | -18.9% | 17.1%
CC(C)c1ccc(NC(=S)N2CCN(S(=O)(=O)c3ccccc3)CC2)cc1 | 3.2 | ? | -22.7% | 11.2µM* | 8.9%
CC(C)(C)NC(=O)C(c1ccncc1)N(C(=O)Cn1nnc(-c2ccc(F)cc2)n1)c1ccccc1F (centres undefined) | 10.3 | -26.9% | 0.0% | 12.6µM* | -5.8%
O=C(CC1S/C(=N/N=C/c2ccco2)NC1=O)Nc1ccccc1 (centres undefined) | 5.3 | -15.8%[10 µM] | ? | -42.9% | -7.4%
S=C(NCc1ccccn1)Nc1ccc(Cl)c(Cl)c1 | -16.5 | 5.01µM* | 10.9% | 2.51µM* | -7.9%
CCOc1ccccc1Nc1nc(-c2sc(NC(=O)c3ccccc3)nc2C)cs1 | / | 4.6% | / | ? | /
COc1ccc(C2CC2/C(=N/O)c2ccccc2)cc1 (centres undefined) | -20.3 | -2.3% | 0.2% | 21.7% | 13.6%
SMILES | Giardia killer | VP16 counter | a7 integrin act | RORgamma inh | ERG Ets-DNA blk
O=C(NC(=S)NC1C2CC3CC(C2)CC1C3)C12CC3CC(CC(C3)C1)C2 (centres undefined) | 9.9 | 2.82µM* | 9.0% | 1µM* | -3.3%
Cc1cc(C)c(C)c(Cn2c(CO)nc3ccccc32)c1C | 13.3 | ? | -14.1% | 2µM* | -1.0%
Cc1nc2sc(C(N)=O)c(N)c2c2c1CCCC2 | -15.3 | 4.9% | ? | 5.62µM* | 3.3%
COc1ccc(-c2nnc(-c3ccccc3O)o2)cc1 | -18.4 | 12.6µM* | -19.4% | ? | 7.4%
CCOc1cc(/C=N/NC(=O)C2CCCC2)ccc1OC(C)C | 1.9 | -7.9% | 0.0% | 42.5% | 3.0%
N#CC(C#N)=C1C=CC=CN1/C(=C\c1ccco1)C(=O)c1ccc(Cl)cc1 | 1.9 | 1.12µM* | -62.1% | 5.01µM* | 8.3%
CCc1ccc(-n2nc3ccc(NC(=O)COc4ccc(OC)cc4)cc3n2)cc1 | / | / | / | / | 5.7%
CCOc1ccc(NC(=S)NN(C)C(=S)Nc2ccc(OCC)cc2)cc1 | -11.3 | ? | 13.2% | 7.94µM* | -1.1%
Cc1ccc(Nc2nc(-c3ccccc3)cs2)nc1 | -25.6 | ? | -9.8% | ? | 11.1%
Cc1ccc(C)c(NC(=O)CCN2CCN(c3ccccc3F)CC2)c1 | -0.5 | -4.1% | -14.4% | 13.4% | -17.9%
O=C(/C=C/Nc1ccc(Br)cc1F)c1ccccc1 | ? | 5.62µM* | 36.2% | 3.98µM* | -9.2%
S=c1[nH]nc(-c2cccnc2)n1/N=C/c1ccco1 | -7.2 | -4.1% | 11.1% | ? | -12.3%
NC(=O)c1ccccc1N1CCCCC1 | 6.5 | 0.6% | -0.5% | 7.0% | -15.0%
Cc1ccc(C(=O)NC(=S)NNC(=O)c2ccccc2)cc1 | -4.0 | 20µM* | ? | ? | -8.4%
CCc1ccccc1NC(=O)Cn1nnc(C(=O)NCc2ccco2)c1N | / | / | / | / | 1.4%
Cn1c(SCc2ccccc2F)nc2cccnc21 | -11.1 | 7.9% | -81.7% | -24.5% | -11.6%
CN(C)c1ccc(NC(=S)c2ccccn2)cc1 | ? | 0.631µM* | 11.1% | 0.282µM* | 1.0%
COc1cc(/C=N/NC(=O)/C(=C\c2ccc([N+](=O)[O-])cc2)NC(=O)c2ccccc2)cc(OC)c1O | -11.4 | -1.3% | 5.1% | ? | -10.2%
COc1ccc(C)cc1NC(=O)C1CCC(CNc2c(N3CCOCC3)c(=O)c2=O)CC1 (centres undefined) | 2.1 | -0.4% | 0.7% | -32.0% | -10.0%
CCN(CC(=O)Nc1ccccc1Br)Cc1nc2ccccc2c(=O)[nH]1 | 35.5 | ? | 14.1% | 11.2µM* | -2.0%
C(/CCc1ccccc1)=N\Nc1nc2ccccc2[nH]1 | 5.1 | -25.5% | 1.4% | 11.2µM* | 13.8%
CCOc1ccc(CCNC(=O)CSc2ncn[nH]2)cc1OCC | -8.8 | -4.0% | 1.3% | 9.1% | -10.9%
Cc1[nH]n(-c2ccccc2)c(=O)c1/C=C1\C=NN=C1c1ccccc1 | 4.8 | ? | -3.9% | 11.2µM* | -9.8%
COc1ccc(O)c(-c2cc(-c3ccccc3Cl)[nH]n2)c1 | -15.5 | ? | -18.2% | ? | -1.6%
CCc1nc2oc3ccc(C)cc3c(=O)c2cc1C(=O)OC | 4.0 | 2.8% | ? | 4.2% | 16.6%
Cc1cc(=O)[nH]c2nnc(SCC(=O)Nc3ccc(OC(F)(F)F)cc3)n12 | / | / | / | / | -0.7%
CCn1cc(C(=O)NC2CCCc3c2cnn3-c2cccc(C)c2C)cn1 (centres undefined) | / | 1.26µM* | / | -7.1% | /
